Sampled rows, rich in hits. Any-hit rate of the full collection: about 3.5%.
mHTT-CaM PPI inh – mutant huntingtin-calmodulin interaction inhibitors – biochemical, AlphaScreen, primary screen | AID 1671202, 2021 | AlphaScreen His-mHTT/GST-CaM binding, luminescence | P42858 | inhibition, % at 15 µM | 3.6% of 190,000 active;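 note: 0% = both proteins with DMSO and 100% = one protein alone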
Pf apPOL block – Pf-apPOL inhibitors, biochemical, fluorescence. 0.25% of 210,000 active. Plasmodium falciparum apicoplast DNA polymerase (apPOL). Recombinant Pf-apPOL, molecular beacon fluorescence, 1.5 h. inhibition, % at 10 µM
Active calls of the source: *; x = no result shown; ! = a repeat was not active. Cut-off read from the data, not from the text of the source: active = inhibition above about 50%; inactive = the rest.

SMILES | mHTT-CaM PPI inh | Pf apPOL block
O=C(Cn1nc2c(c1NC(=O)c1cnccn1)CSC2)NCc1ccco1 | 84.8* | -20.1
COc1cccc(Oc2c(C(F)(F)F)oc3c(CN(C)C)c(O)ccc3c2=O)c1 | -3.4 | -6.9
CN(C)c1ccc([N+](=O)[O-])cc1/C=C1\C(=O)NN(c2ccc(F)cc2)C1=O | 10.0 | 6.0
CC(C)=C1C2C=CC1C1C(=O)N(c3ccccc3Cl)C(=O)C21 (centres undefined) | 2.0 | -10.3
O=[N+]([O-])c1cc(Br)c2nsnc2c1N1CCCCC1 | 77.0*! | -8.4
CC(=O)c1sc(NC(=O)NCc2cccs2)nc1-c1ccccc1 | -7.4 | -3.8
O=C1NC(=Nc2ccccc2)S/C1=C\c1ccc(-c2ccccc2[N+](=O)[O-])o1 | 44.0 | -12.3
CCOC1=NN(c2ccc([N+](=O)[O-])cc2)C(=O)/C1=C/c1ccccc1Cl | 79.0* | -5.5
Cn1c(=O)c2c(-c3ccccc3)n(-c3ccccc3)cc2n(C)c1=O | 31.0 | 7.0
O=C(O)c1ncnc2nc[nH]c12 | 99.1* | x
O=C(Nc1nnc2ccccn12)c1ccc(C(F)(F)F)cc1 | 38.5 | -22.9
CN1CCN(C(=O)c2ccccc2N2CCC(NC(=O)C3CCC3)CC2)CC1 | -4.9 | -0.2
CCCCN(C)C(=O)c1nn(-c2cc(OC)cc(OC)c2)c(=O)c2ccccc12 | 7.0 | -1.5
Cc1ccc(N=C(NN)c2ccc3ccccc3n2)cc1 | 44.6 | 1.7
CC1=NN(c2ccc(Cl)c(Cl)c2)C(=O)/C1=C/c1ccc(-c2ccc3c(c2)C(=O)OC3)o1 | 38.0 | -8.6
Cc1cc(O)cc2c1C(=O)C(=Cc1ccccc1F)O2 | 2.2 | 0.5
CCOCCCNC(=O)C1CCN(c2cnn(Cc3ccccc3)c(=O)c2)CC1 | -1.7 | -4.2
C=CCc1c(C)nc2nc(SCC(=O)Nc3cccc(Cl)c3)nn2c1C | 31.0 | -6.8
CC(=O)C1=C(C)NC(SCC(=O)c2ccc([N+](=O)[O-])cc2)=C(C#N)C1c1ccccc1Cl (centres undefined) | 60.9* | -18.1
O=C(Nc1ccc(F)cc1Cl)C1CCc2nc(N3CCOCC3)ncc2C1 (centres undefined) | -3.3 | -3.7
CC1(C)CC(=O)C2=C(C1)N=C1c3ccccc3C(=O)C1C2c1cc(Br)ccc1O (centres undefined) | 59.0* | -4.7
COc1ccccc1NC(=O)C1=C(C)Nc2nc3ccccc3n2C1c1cccnc1 (centres undefined) | 5.0 | -3.1
COc1ccccc1CNC1=NCCNC12CCCCC2 | -7.4 | -1.8
CC(C)N1CCC2(CC1)N=C(c1ccccc1O)CC(c1ccccc1O)N2 (centres undefined) | 19.6 | -1.9
CCc1c(C)c(C#N)c2nc3ccccc3n2c1NCCCN(CC)CC | -2.0 | 81.9*
SMILES | mHTT-CaM PPI inh | Pf apPOL block
O=C(O)c1cc(N2C(=O)/C(=C/c3ccc(Cl)cc3)C=C2c2ccccc2)ccc1O | 74.0* | -2.9
O=C(c1ccc(-c2cccnc2)nc1)N1CCN(c2ccccc2)CC1 | 7.0 | -0.5
Cc1nc(C)c(-c2ccc(SCC(=O)NCc3ccco3)nn2)s1 | -1.9 | 2.8
CCCCN=Cc1cccn1-c1ccc([N+](=O)[O-])cc1 | 9.0 | -5.4
Cc1ccc(Cl)cc1-c1ccc(/C=C/[N+](=O)[O-])o1 | 77.4* | -0.1
Cn1c2ccccc2c2c(C(=O)NCc3ccc(F)cc3Cl)cn(C3CCCC3)c(=O)c21 | -6.0 | -1.3
Cc1ccc(C2=NNC(C)(CC(=O)Nc3ccccc3)S2)cc1 (centres undefined) | 72.0* | 0.8
Cc1ccc(CN2CCc3nc(N4CCC(C)CC4)ncc3C2)cc1C | 71.8* | 1.8
CC(=O)Nc1nc2ccccc2n1CCN(C)C | -0.6 | -0.1
COc1cccc(-c2nc3cc(C(C)(C)C)ccc3o2)c1OC | -73.5 | 6.0
CN(CC(=O)N1N=C(c2ccc(F)cc2)CC1c1ccc(F)cc1)C(=O)C1CC1 (centres undefined) | 21.9 | -0.6
O=C(c1cc2ccccc2[nH]1)N1CCC2(C1)NC(=O)N(Cc1ccc(F)cc1)C2=O (centres undefined) | -1.8 | -2.4
COCn1c(COc2cc(C)ccc2C(C)C)nc2ccccc21 | -23.0 | -3.5
Cc1cc(C)cc(C(=O)N2CCCC(COc3ccc(C(=O)NC4CC4)cc3)C2)c1 (centres undefined) | 25.1 | -1.6
O=C(Nc1ccc(F)cc1F)N1CCC(n2cnc3cc(Cl)ccc3c2=O)CC1 | -7.6 | -3.5
O=C(O)CC1SC(c2ccc3c(c2)OCO3)=NC1=O (centres undefined) | x | 51.8*
CCCN1CCN(c2ncc3c(n2)CCN(Cc2cccc(OC)c2OC)C3)CC1 | 23.6 | -2.4
COCCN1C(=O)c2ccccc2C(C(=O)N(C)C2CCCCC2)C1c1ccc(F)cc1 (centres undefined) | 5.0 | 1.0
O=C1CCC[C@@H]2C[C@@]3(C[C@@H]4CCN1[C@H]24)Nc1cc(Cl)ccc1NC3=NC1CCCCC1 | 29.7 | -2.2
CCc1nc(-c2cn(Cc3ccc(F)cc3)nn2)no1 | -12.3 | -1.9
O=S(=O)(Nc1ccc(Cl)cn1)c1ccc2[nH]c3c(c2c1)CCCC3 | 54.9* | -1.6
O=C(Nc1nc(-c2cc(Cl)ccc2Cl)cs1)c1ccc(N2C(=O)CCC2=O)cc1 | -5.9 | -0.1
O=C(NC1CCCCC1)N1CCN(Cc2nnnn2-c2ccc(Cl)cc2)CC1 | -6.3 | -5.8
COc1cc(OC)c(C2SCCN2S(=O)(=O)c2ccc(Br)cc2)cc1OC (centres undefined) | 51.0* | 1.2
CCc1ccccc1S(=O)(=O)N1CCc2c(c(-c3nc(C4CC4)no3)nn2C)C1 | 7.7 | -0.8
SMILES | mHTT-CaM PPI inh | Pf apPOL block
CN(CC(=O)NCc1ccc(F)cc1)S(=O)(=O)c1ccc2[nH]c3c(c2c1)CCCC3 | 40.9 | -4.4
COc1cc(C2CC(=O)Nc3n[nH]c(C)c32)ccc1OCc1cccc(C)c1 (centres undefined) | 20.4 | -2.7
Cc1ccc(C2C3=C(CC(c4ccco4)CC3=O)NC3=C2C(=O)c2ccccc23)cc1 (centres undefined) | 20.0 | -9.4
COc1cccc(N2CCN(c3nc(C(=O)N(C)C)cs3)CC2)c1 | 16.6 | -5.0
C=CSc1sc(Cl)c(N2CCCC2)c1[N+](=O)[O-] | 75.0* | 6.1
CCCCNC(=O)C1CCCN(c2ccc(N3CCOCC3)nn2)C1 (centres undefined) | -0.2 | -4.0
Cc1ccc([N+](=O)[O-])cc1NC(=O)C(C)Oc1ccccc1F (centres undefined) | 2.0 | -2.6
Cc1ccc(Cl)cc1NC(=O)C1CC(=O)N(CCc2c[nH]c3ccc(F)cc23)C1 (centres undefined) | 88.8* | -3.6
COc1ccc(OC)c(S(=O)(=O)n2cc([N+](=O)[O-])cn2)c1 | 100.0* | -11.3
N#Cc1cccc(C(=O)N2CCC(c3cnn(-c4ccccc4)c3)CC2)c1 | 8.4 | -2.7
O=C1Nc2ccccc2CCC1NCc1ccccn1 (centres undefined) | 71.4* | -13.3
Fc1ccc(-c2noc(-c3ncn4c3COC(c3ccccc3Cl)C4)n2)cc1 (centres undefined) | 19.0 | -3.9
Cc1oc(C(=O)O)cc1COc1cccc2cccnc12 | 73.8* | 0.3
CC(O)(CNC(=O)C12CC3CC(CC(C3)C1)C2)c1ccccc1 (centres undefined) | -1.7 | -3.5
O=C(Nc1ccccc1-c1nc2ccccc2s1)c1cc(=O)c2ccccc2o1 | 3.0 | -1.0
COc1ccc(C(=O)Nc2ccccc2C(=O)Nc2ccccc2C(=O)O)cc1 | 84.2* | -6.7
Cc1cccc(CN2CCc3nc(N4CCN(c5ncccn5)CC4)ncc3C2)c1 | 100.1* | 0.8
Fc1ccc(Nc2ncc3c(n2)CCN(Cc2ccc4c(c2)OCCO4)C3)cc1 | -6.8 | -5.8

Screening results from PubChem.
